Compound activity deposited in PubChem BioAssay by several laboratories.
NLRP3 yeast inh = blocks the NALP3 inflammasome reconstituted in yeast; Yeast reconstituted NLRP3/ASC/caspase-1, beta-gal luminescence, 24 h; hit rate 0.39% among 330,000; inhibition, % at 10 µM;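 active = inhibition of 50% or more; inactive = inhibition below 50%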
PfHsp90 yeast 2 = inhibits growth of yeast expressing Plasmodium falciparum Hsp90; S. cerevisiae expressing PfHsp90, BacTiter-Glo ATP, 48 h; yeast lacking PDR1 and PDR3 efflux regulators; inhibition, % at 9.4 µM; hit rate 0.32% among 310,000;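 active = every replicate shows inhibition above about 80%, whatever the replicate mean, limit read from the data; inconclusive = mean inhibition reaches the set limit but some replicate falls short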
tim23-1 inh = tim23-1 yeast growth inhibition | S. cerevisiae tim23-1 growth, BacTiter-Glo luminescence, 24 h | inhibition, % at 20 µM | hit rate 1.3% among 330,000 | AID 463212;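 active = growth inhibition of the mutant yeast at or above 50%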;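 also: temperature-sensitive mutant grown at 25 °C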
TIM10 inh = TIM10 yeast growth inhibition; hit rate 1.4% among 330,000; S. cerevisiae TIM10 strain growth, BacTiter-Glo luminescence, 24 h; AID 463195; inhibition, % at 10 µM;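 active = inhibition of 40% or more at the single tested concentration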;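 also: wild-type TIM10 isogenic control strain grown at permissive 25 °C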
tim10-1 inh = tim10-1 yeast growth inhibition; S. cerevisiae tim10-1 ts strain growth, BacTiter-Glo, 24 h; inhibition, % at 20 µM; hit rate 2.2% among 330,000; AID 463190;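 active = inhibition of at least 40%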;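 also: mutant grown at 25 °C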
SKKanGAS inh = inhibitors of SKKanGAS S. pyogenes growth in kanamycin (SK-promoter or general growth effect). BacTiter-Glo, 6 h. inhibition, % at 7.5 µM. hit rate 1.3% among 300,000. AID 1662;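 active = mean replicate score, as percent of positive control median, at least 50; inconclusive = mean below 50 but one replicate at or above 50; inactive = mean and every replicate below 50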;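 also: strain carries kanamycin resistance gene driven by streptokinase promoter and grows in 40 µg/ml kanamycin; loss of luminescence reflects streptokinase promoter inhibition or plain growth inhibition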
tim10-1 confirm = confirmation of tim10-1 mutant yeast growth inhibitors; shares compounds with tim10-1 inh; S. cerevisiae tim10-1 ts strain growth, BacTiter-Glo, 24 h; inhibition, % at 20 µM; hit rate 56% among 7,400; AID 463213;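 active = inhibition of yeast growth at or above a set limit in either of two repeat tests at 20 µM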;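 also: tim10-1 mutant grown at permissive 25 °C to find synthetic lethal compounds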
Of the large screens only hits and unclear results are named; the others gave an inactive call (follow-up assays come after a bar, where shown). Sampled rows, rich in hits. Any-hit rate of the full collection: about 4.6%.

CCCn1cc(SCC(=O)Nc2ccc3c(c2)OCO3)c2ccccc21	tim10-1 inh 42.5 | tim10-1 confirm inactive
CC(C)(C)NC(=O)C(c1cccs1)N(Cc1ccc(F)cc1)C(=O)c1csnn1 (configuration not stated)	tim10-1 inh 43 | tim10-1 confirm inactive
COc1ccccc1N1CCN(C(=O)c2ccc3[nH]c(C)c(C)c3c2)CC1	tim10-1 inh 42.3 | tim10-1 confirm inactive
COC(=O)N1C(=O)[C@@](c2ccccc2)(C2CCCC2)N1C(=O)OC	tim10-1 inh 42 | tim10-1 confirm 32
Cc1ccc(NC(=S)NC2CCCC2)cc1C	none
Nc1ccc(N=Nc2ccccc2)c(N)n1	none
COC(=O)c1c(-c2ccccc2Cl)noc1/C=C/N(C)C	tim10-1 inh 40 | tim10-1 confirm inactive
CCN(C(=O)c1ccc(S(=O)(=O)N2CCOCC2)cc1)C1CCS(=O)(=O)C1 (configuration not stated)	none (no result: PfHsp90 yeast 2)
CS(=O)(=O)N(CC(=O)Nc1cccc(F)c1)Cc1ccccc1	tim10-1 inh 49 | tim10-1 confirm inactive
CN1C(=O)C2(c3ccccc31)N(C)CC(c1ccccn1)C21SC(=S)N(Cc2ccco2)C1=O (configuration not stated)	tim10-1 inh 47.3 | tim10-1 confirm inactive
CC1(C)NC(=O)N(CC(=O)OCC(=O)Nc2cc(S(=O)(=O)N3CCCCC3)ccc2Cl)C1=O	none
COc1cc(-c2nc3cnccn3c2NC(C)(C)CC(C)(C)C)ccc1O	none
Cc1nc(SCC(=O)N2CCN(c3ccccc3)CC2)c2oc3ccccc3c2n1	tim10-1 inh 48 | tim10-1 confirm 43
Fc1ccccc1OCCn1c(=S)[nH]c2ccccc21	none
CC(C)(C)c1cc(=O)[nH]c(SCc2ccccc2)n1	tim10-1 inh 41 (no result: SKKanGAS inh) | tim10-1 confirm inactive
COc1ccc(S(=O)(=O)N2CCCC(C(F)(F)F)C2)cc1 (configuration not stated)	none
COCCNC(=O)CNC(=S)N(CCCN1CCOCC1)Cc1cccs1	none
COc1ccc(N2CCN(c3cc(C)nc4ccc(OC)cc34)CC2)cc1	tim10-1 inh 42.5 | tim10-1 confirm inactive
O=C(O)CNC(=S)N(Cc1ccccc1)Cc1ccccc1F	none
Oc1c(C(Nc2cccc(C(F)(F)F)c2)c2cccnc2)ccc2cccnc12 (configuration not stated)	SKKanGAS inh inconclusive
C=CC[n+]1c(C)csc1Nc1ccc(C)cc1	none
COc1cc2ccccc2cc1C(=O)N(CCN(C)C)c1nc2c(OC)ccc(OC)c2s1	tim10-1 inh 46 | tim10-1 confirm inactive
Cc1ccc(C)c(NC(=S)NNC(=O)c2cc3c(s2)CCC(C)C3)c1 (configuration not stated)	tim10-1 inh 44 | tim10-1 confirm 34
CC(=O)[C@H]1[C@H](c2cccc(Cl)c2)C(C#N)(C#N)[C@@H]2c3ccccc3C=CN21	tim10-1 inh 48.0 (no result: PfHsp90 yeast 2, SKKanGAS inh) | tim10-1 confirm inactive
CCCCCCSc1cc(-c2nc3cc(C)ccn3c2NC2CCCCC2)ccc1OC	none
N/C(=N\OC(=O)CC(c1ccccc1)c1ccccc1)c1cccnc1	tim10-1 inh 47 | tim10-1 confirm 61
CSCCC(NC(N)=O)C(=O)Nc1cccc(C#N)c1 (configuration not stated)	none
COc1ccc(C(C)NC(=S)NC2CCCC2)cc1OC (configuration not stated)	none
COc1cccc(NC(=O)Nc2cc(C)ccc2OC)c1	tim10-1 inh 40 | tim10-1 confirm inactive
CCS(=O)(=O)c1ccc(OC)c(N=Nc2ccc(O)c3ncccc23)c1	tim10-1 inh 41 | tim10-1 confirm 38
Cc1cc(C(=O)c2cnc(/N=C/N(C)C)s2)c(F)cc1Cl	none
CCOC(=O)c1sc2nc3c(cc2c1N)COC(C)(C)C3	tim10-1 inh 40 (no result: SKKanGAS inh) | tim10-1 confirm inactive
COc1ccc(CCN=C(N)NS(=O)(=O)c2cc(F)ccc2OC)cc1	none
O=S(=O)(c1ccc(-c2csc(-c3cccnc3)n2)cc1)N1CCOCC1	tim10-1 inh 42 | tim10-1 confirm inactive
COc1ccc(/C(C)=N/NC(=O)c2cc(C)[nH]n2)c(OC)c1	none
Cc1ccc(OCCn2cnc3cc([N+](=O)[O-])ccc3c2=O)cc1	tim10-1 inh 45.9 | tim10-1 confirm inactive
O=C(Oc1ccc(N(C(=O)c2ccncc2)S(=O)(=O)c2ccc(F)cc2)cc1)c1ccncc1	none
CCCC(C)C(=O)Nc1nc(C)c(-c2csc(Nc3ccc(Cl)cc3)n2)s1 (configuration not stated)	tim10-1 inh 43.7 | tim10-1 confirm inactive
COc1ccc(OCC(=O)O/N=C(\N)Cc2cccs2)cc1	none
CCOC(=O)c1nn(-c2ccccc2)c(=O)c2c(N)scc12	tim10-1 inh 51 (no result: SKKanGAS inh) | tim10-1 confirm inactive
Cc1ccc(-c2noc(CN3CCN(C(c4ccccc4)c4ccccc4)CC3)n2)cc1	tim10-1 inh 41 | tim10-1 confirm inactive
O=C(CSc1nnc2ccccn12)Nc1nsc(-c2ccccc2)n1	none
O=C(OCc1ccc([N+](=O)[O-])cc1)C1CC(=O)N(CCc2ccccc2)C1 (configuration not stated)	tim10-1 inh 43 (no result: PfHsp90 yeast 2) | tim10-1 confirm inactive
O=C(CSc1nnc2ccccn12)N1CCc2ccccc21	none
CCOC(=O)c1c(C=O)c(C)n(Cc2ccccc2)c1C	none
Cc1cccc(Nc2ncccc2C(=O)NCc2cccs2)c1C	tim10-1 inh 52.1 | tim10-1 confirm 34.5
CC(C)c1ccc(NC(=S)Nc2ccc3cn[nH]c3c2)cc1	tim10-1 inh 43 | tim10-1 confirm inactive
CCOC(=O)C1CCN(S(=O)(=O)c2cc(Br)cc3c2N(C(=O)C2CC2)CC3)CC1	none
COc1cc(C(C)=O)ccc1O	none
CCc1ccc(OC)c(-c2csc(N)n2)c1	none (no result: PfHsp90 yeast 2)
Cn1c(=O)[nH]c(=O)c2c1nc(N1CCCCCC1)n2CCCSc1nnnn1-c1ccccc1	tim10-1 inh 41.2 (no result: PfHsp90 yeast 2) | tim10-1 confirm inactive
CCCCCCO	none (no result: SKKanGAS inh)
CCCCNC(=O)CNC(=S)N(Cc1ccccc1)Cc1cccs1	tim10-1 inh 47 | tim10-1 confirm inactive
CC(C)N(C(=O)[C@H]1CC(CC(=O)NCCC2=CCCCC2)C(=O)N2CCc3c([nH]c4ccccc34)[C@]12C)C(C)C (some centres not stated)	none (no result: SKKanGAS inh)
O=C(c1ccc2nc(N3CCCCC3)sc2c1)N1CCN(c2ccccn2)CC1	tim10-1 inh 51 | tim10-1 confirm 35
CCOC(=O)CSC1=C(C#N)C(c2ccc(Cl)cc2)CC(=O)N1 (configuration not stated)	none
O=C(Oc1c(-c2ccccc2)c(=O)n2c3c(cccc13)CC2)c1ccco1	tim10-1 inh 46 | tim10-1 confirm inactive
CC(C)(O)C#Cc1ccc(C(=O)N2CCN(c3ccc(Cl)cc3)CC2)cc1	tim10-1 inh 49.3 | tim10-1 confirm 40.2
CSc1ccc(-c2nc3cnccn3c2Nc2ccc3c(c2)OCO3)cc1	tim10-1 inh 46 (no result: PfHsp90 yeast 2) | tim10-1 confirm 43
CCC1(CC)Cc2ccccc2C(=O)N1	none
